Compounds with a hit are over-represented: about 9.8% of the library has one in this group of screens.
KDM4E inh: blocks human JMJD2E demethylase activity; B2RXH2; JMJD2E catalytic domain, FDH-coupled NADH fluorescence (FDH is formaldehyde dehydrogenase); Potency, µM (series often up to 57.1 µM), usual class: inhibitors; 230,000 compounds, 1.6% hits; active = well fitted inhibition curve with a large enough effect, not every such curve was filed as active; inconclusive = small, poorly fitted or top-dose-only effect, or another doubt; inactive = no such curve, though single readings can be large or run the other way; note: nearly all actives have a fitted effect of over 50% in size
HTT aggregate: reduces HttQ103-GFP aggregates in PC12 cells; PC12 HttQ103-GFP aggregates, Acumen cytometry, 40 h; 220,000 compounds, 1.1% hits; Potency, µM (series often up to 46.1 µM), most hits filed as inhibitors; note: nearly all actives have a fitted effect of over 60% in size
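PC12 cells with ecdysone-inducible HTT exon1 Q103-GFP, induced by 100 nM tebufenozide, given compounds in a concentration series. GFP aggregates (1–25 um, 6 SD above background) counted in lysates by laser-scanning cytometry, 488 nm excitation.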
ALDH1A1 inh: inhibitors of human aldehyde dehydrogenase 1A1. Purified ALDH1A1, NADH fluorescence, propionaldehyde substrate. Potency, µM (top dose mostly 75.3 µM), most hits filed as inhibitors. 220,000 compounds, 7.3% hits. AID 1030; active = well fitted inhibition curve with a large enough effect, not every such curve was filed as active; inconclusive = small, poorly fitted or top-dose-only effect, or another doubt; inactive = no such curve, though single readings can be large or run the other way
Target sequence (P00352 whole entry, looked up): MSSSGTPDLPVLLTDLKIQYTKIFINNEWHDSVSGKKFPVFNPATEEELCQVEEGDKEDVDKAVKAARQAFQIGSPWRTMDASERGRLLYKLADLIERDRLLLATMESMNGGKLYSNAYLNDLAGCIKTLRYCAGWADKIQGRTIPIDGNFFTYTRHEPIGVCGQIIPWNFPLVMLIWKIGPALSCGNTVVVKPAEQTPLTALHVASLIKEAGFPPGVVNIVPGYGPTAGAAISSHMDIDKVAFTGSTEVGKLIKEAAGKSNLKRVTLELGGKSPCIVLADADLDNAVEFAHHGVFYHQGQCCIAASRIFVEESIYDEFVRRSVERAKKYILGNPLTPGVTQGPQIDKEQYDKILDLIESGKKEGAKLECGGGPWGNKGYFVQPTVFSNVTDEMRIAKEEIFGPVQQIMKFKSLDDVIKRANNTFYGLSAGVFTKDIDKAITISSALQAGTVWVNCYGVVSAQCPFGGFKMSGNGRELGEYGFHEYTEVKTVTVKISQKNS
CBFb-RUNX1 inh: inhibitors of human CBF-beta and RUNX1 interaction. Potency, µM (titrated, usually from 59.8 µM), most hits filed as inhibitors. AlphaScreen CBFb-His/RUNX1-biotin binding, biochemical. Q01196+Q13951. 230,000 tested, under 10 active
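Bead-based AlphaScreen assay; binding partners His-tagged CBF-beta and biotinylated RUNX1 at 30 nM each. Compound exposure 15 min after a 20-min protein preincubation; bead step 90 min; all steps at room temperature.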
HTT cytoprotect: protects HTT-Q103 PC12 cells, measured by ATP; PC12 HTT-Q103 induced, cytoprotection, ATP luminescence, 40 h; Potency, µM (highest dose often 56.4 µM), usual class: activators; 230,000 compounds, 0.14% hits; AID 1471; note: nearly all actives have a fitted effect of over 45% in size
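Rat PC12, Q103 Htt exon1-GFP fusion, ecdysone promoter; tebufenozide inducer 100 nM final; compound titration; qHTS, 1500 cells/well; ATPlite luminescent read.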
HPGD inh: blocks human HPGD enzyme activity; AID 894; purified HPGD, NADH fluorescence kinetic, PGE2 substrate; Potency, µM, actives largely listed as inhibitors; 150,000 compounds, 4.3% hits; active = well fitted inhibition curve with a large enough effect, not every such curve was filed as active; inconclusive = small, poorly fitted or top-dose-only effect, or another doubt; inactive = no such curve, though single readings can be large or run the other way
Target sequence (P15428 whole entry, looked up): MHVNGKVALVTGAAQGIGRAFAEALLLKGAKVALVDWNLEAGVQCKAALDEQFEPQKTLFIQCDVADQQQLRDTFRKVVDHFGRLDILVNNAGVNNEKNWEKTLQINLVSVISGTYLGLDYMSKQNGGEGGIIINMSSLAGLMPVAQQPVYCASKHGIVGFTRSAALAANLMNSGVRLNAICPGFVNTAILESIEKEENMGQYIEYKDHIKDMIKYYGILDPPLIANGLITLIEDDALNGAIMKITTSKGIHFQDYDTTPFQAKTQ
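20 nM HPGD preincubated 15 min at room temperature with compound in 50 mM Tris-HCl pH 8, 0.01% Tween 20. Started with 1 mM NAD+ and 30 uM prostaglandin E2; NADH fluorescence (360/450 nm) read 5 times over 30-s intervals, last minus first.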
Numbers stand for hits; - = inactive; ? = inconclusive; . = not tested or not shown; ! = repeats disagree; [ ] = dose if it differs, or a comment. Unless noted, calls come from the whole dose curve; as a rule, active = well fitted curve in the direction sought with a large enough effect; inconclusive = small, poorly fitted or top-dose-only effect, or another doubt; inactive = no such curve, though single readings can be large; an effect the other way counts as inactive or inconclusive.

SMILES	KDM4E inh	HTT aggregate	ALDH1A1 inh	CBFb-RUNX1 inh	HTT cytoprotect	HPGD inh
NNC(=O)c1ccc(N2CCc3ccccc32)c([N+](=O)[O-])c1	-	-	1.6µM	?	-[10 µM]	.
CC(C)C[C@H](NC(=O)c1[nH]cnc1C(=O)Nc1ccc(CNC(=O)OC(C)(C)C)cc1)C(=O)OCc1ccccc1	32µM	-[9.22 µM]	.	-	-[10 µM]	.
COC(=O)c1cc(NC(=O)C2CC=CCC2C(=O)O)cc(C(=O)OC)c1 (configuration not stated)	-	-	12.6µM	-	-[0.074 µM]	-
Cc1cccc(NC(=O)COC(=O)c2cc(C)oc2C)c1	-	13µM	-	-	-	.
Nc1cc(Cl)c(NC2=NCCN2)c(Cl)c1	-	-	-	-	?	-
COC(=O)c1c(C)oc2ccc(N(C(=O)c3ccncc3)S(=O)(=O)c3ccc(C)cc3)cc12	?	-	-	-	-	-
O=C(/C=C/c1cccc(OCc2ccccc2)c1)c1cccnc1	-	-	?	-	-[10 µM]	-
Cn1nc(C(F)(F)F)c(C#N)c1N1CCN(c2ccccc2)CC1	-	1.41µM	?	-	-	-
COCCN1C(=S)NC(c2cccc(C(F)(F)F)c2)C(C(=O)N2CCOCC2)=C1C (configuration not stated)	-	-[9.22 µM]	-	-	-[1.9 µM]	.
Cc1nn(-c2ccccc2)c(N2CCCC2)c1/C=N/NC(=O)c1ccccc1O	?	?	?	-	-[10 µM]	?
O=C(O)c1ccccn1	.	-	.	.	-	.
CCc1nc(OCc2ccco2)c2sc3nc4c(cc3c2n1)COC(C)(C)C4	?	?	?	-	-	-
CC(C)CN(C)Cc1c(C(=O)N2CCc3ccccc3C2)nc2ccc(Cl)cn12	-	-	7.9µM	-	-	.
CC(C(=O)NC1C(=O)N2C(C(=O)O)=C(CSc3nnnn3C)CSC12)n1cc(Br)cn1 (configuration not stated)	-	-	15µM	-	-	.
Cc1ccc(C)c(NC(=O)CN(C)C(=O)CCN2C(=O)c3ccccc3C2=O)c1	-	14µM	-	-	-	.
Cc1nn(-c2ccccc2)c2c1C1(C(=O)N(C(C)C)c3ccccc31)C(C#N)=C(N)O2 (configuration not stated)	-	-	1.12µM	-	-	-
CN1CCN(C(=S)c2ccc(Br)cc2)CC1	-	-	-	-	-[10 µM]	.
O=S(=O)(CCSc1nc2ccccc2o1)c1nc2ccccc2s1	-	?	0.28µM	-	?	-
COc1ccc(S(=O)(=O)Oc2ccc3c(c2)O/C(=C\c2cccnc2)C3=O)cc1	-	?	7.9µM	-	-[10 µM]	16µM
CC(C)C(=O)Nc1cccc(C(=O)N2CCCCC2C)c1 (configuration not stated)	-	10µM	-	-	-	-
O=C(CCCn1c(SCC(=O)c2ccc(O)c(O)c2)nc2ccccc2c1=O)NCC1CCCO1 (configuration not stated)	8.91µM	-	17.8µM	-	-	5.01µM
CCCNC1=C(N(C(C)=O)c2cccc(F)c2)C(=O)c2ccccc2C1=O	?	11µM	-	-	-[10 µM]	-
O=C(Nc1cccc(C(=O)N2CCN(Cc3ccccc3)CC2)c1)c1ccccc1	-	11.2µM	?	-	-	-
Cc1cc(C)c(NC(=O)NC2CCCCC2)c(C)c1	-	-	-	-	.	-
Cc1onc(-c2c(Cl)cccc2Cl)c1C(=O)c1c[nH]c(C(=O)NCCCN2CCOCC2)c1	-	-	?	-	-	-
SMILES	KDM4E inh	HTT aggregate	ALDH1A1 inh	CBFb-RUNX1 inh	HTT cytoprotect	HPGD inh
COc1ccc2nc(SCC(=O)N3CCCCC3)c(C#N)cc2c1	?	-[9.22 µM]	?	-	-[10 µM]	.
O=c1[nH]c2ccc(N=Cc3c(O)ccc4cc(Br)ccc34)cc2[nH]1	?	-	1µM	?	-[10 µM]	-
COc1ccccc1OCC(=O)c1[nH]c(C)c(C(C)=O)c1C	-	?	-	-	-	-
Oc1ccccc1C(Nc1nccs1)c1ccc2cccnc2c1O (configuration not stated)	?	-[9.22 µM]	.	.	-[10 µM]	.
S=c1[nH]nc(CSc2nc3ccccc3s2)n1Cc1ccccc1	-	-[9.22 µM]	?	-	-	13µM
N#CC(c1ccc(Cl)nn1)c1ccc(Cl)cc1Cl (configuration not stated)	-	-	6.31µM	-	-	-
CCNC(=S)N1CCN(Cc2ccccc2)CC1	?	-	15.8µM	-	-	.
CCOC(=O)CC1=NN(c2ccccc2)C(=O)/C1=C\c1ccc(OC)cc1OC	?	-	?	-	-[10 µM]	28.2µM
CCOC(=O)CSCC(NC(=O)OC(C)(C)C)C(=O)OCC (configuration not stated)	-	?	-	-	-[10 µM]	-
COc1ccc(C2/C(=C(/O)c3ccccc3)C(=O)C(=O)N2CO)cc1 (configuration not stated)	-	-	?	-	-	-
Fc1ccc(/C=N/NC(=S)Nc2cccnc2)cc1	-	-	22µM	-	-	.
Cc1ccc(NC(=O)COC(=O)Cn2cnc3ccccc32)cc1S(=O)(=O)N(C)C	-	-	14.1µM	-	-[10 µM]	-
O=C(O)CCC(=O)Nc1ccc(Br)cc1C(=O)c1ccc(Cl)cc1	-	-[9.22 µM]	.	-	-[10 µM]	.
O=[N+]([O-])c1ccc(N2CCN(Cc3ccccc3)CC2)nc1	-	-	20µM	-	-	.
Cc1cc(C)n(CCC(=O)N/N=C/c2ccc(O)cc2O)n1	14.1µM	?	-	-	-[10 µM]	-
Cc1[nH]nc(SCC(=O)N2CCCC2)c1[N+](=O)[O-]	-	-	-	-	-	.
COc1ccccc1/C=N/NC(=O)c1ccc(Cn2nc([N+](=O)[O-])cc2C)cc1	-	-	14.1µM	-	.	?
COc1ccccc1CNc1ccc(N2CCCCC2)cc1	20µM	?	?	?	-[10 µM]	-
CCc1cc(C(=O)NNC(=S)Nc2cc(C)ccc2C)cs1	-	-	?	-	-[10 µM]	-
O=C(c1ccco1)N1CCN(C(c2ccc(Cl)cc2)c2nnnn2CC2CCCO2)CC1 (configuration not stated)	-	-	?	-	-	-
CCCCN1CNC(=S)N(Cc2ccccc2)C1	-	-	-	-	-[10 µM]	-
COc1ccc(C(=O)C[n+]2cn(C(F)F)c3ccccc32)c(F)c1	-	?	10µM	-	?	.
Cc1cc2nc(-c3ccc4c(c3)CCC4)ccn2n1	?	?	?	?	-	.
O=C(NCc1ccccn1)C1(C(F)(F)F)C/C(=C\Cc2ccccc2)CCCO1 (configuration not stated)	.	.	.	-	.	.
COc1ccc2nc(SCC(=O)Nc3cc(OC)c(OC)cc3C(=O)O)c(C)cc2c1	?	-[9.22 µM]	-	-	-[10 µM]	.
SMILES	KDM4E inh	HTT aggregate	ALDH1A1 inh	CBFb-RUNX1 inh	HTT cytoprotect	HPGD inh
CCc1nnc(NC(=O)c2ccc(S(=O)(=O)N3CCCc4ccccc43)cc2)o1	?	8.91µM	-	-	-[10 µM]	-
O=c1[nH]nc(N2CCOCC2)c(=O)[nH]1	-	-[9.22 µM]	.	-	-[10 µM]	.
COc1ccc(NC(=O)CSc2ncccc2C(=O)OC(C)C)cc1OC	-	?	0.079µM	-	-[10 µM]	-
CN(C)C(=O)/C(=C/c1cn(-c2ccccc2)nc1-c1cccc([N+](=O)[O-])c1)NC(=O)c1ccccc1	-	-	?	-	-[10 µM]	-
O=C(NNc1cccc([N+](=O)[O-])c1)/C(=C\c1cccnc1)NC(=O)c1ccccc1	-	-[9.22 µM]	.	-	-[10 µM]	.
COc1ccc(C(=O)C2CCCN(Cc3ccc(C#CCCO)cc3)C2)c(OC)c1 (configuration not stated)	-	-[9.22 µM]	-	-	-[10 µM]	.
Cc1ccc(-n2nnnc2-c2ccco2)cc1	-	-	?	-	-[10 µM]	-
NC(=O)SCC(=O)Nc1ccc(Cl)c(Cl)c1	-	-	?	-	-	-
CCOC(=O)c1cc(-c2nnc(SCC(=O)Nc3ccc(F)cc3)o2)c(C)nc1C	-	-	10µM	-	-	14µM
